Experimental data as given in PubChem BioAssay (Tox21).
Values joined by “and” are separate entries in the source; they are usually repeats but may differ in a detail not shown here. Equal entries are not always repeated. Results filed as inconclusive are left out. Where a call stands in place of a potency, no number is given. Some compounds were tested as several samples or in several runs, with calls that do not always agree. Active and inactive are the calls of the source. Unless noted, calls follow the shape of the full dose curve.

What was measured:
[1] = Nuclear factor erythroid 2-related factor 2/antioxidant responsive element (Nrf2/ARE) small molecule agonists: luciferase reporter gene qHTS assay in human keratinocytes (AID 1919969); also: nearly all actives have a fitted effect of over 35% in size; also: potency is read from the fitted curve at half-maximal effect
[2] = biological target: Gonadotropin-releasing hormone receptor (Homo sapiens) (UniProt P30968); assay: Human gonadotropin-releasing hormone receptor (GnRHR) small molecule agonists, calcium flux assay in GnRHR-HEK293 cells (AID 1920063); also: nearly all actives have a fitted effect of over 35% in size
How it was run: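 We seeded human GnRHR-expressing HEK293 cells for 18 hours, loaded them with calcium dye for an hour at 37 C, added test compounds, and recorded fluorescence intensity kinetically for three minutes.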

[3] = biological target: KiSS-1 receptor (Homo sapiens) (UniProt Q969F8); assay: Human kisspeptin (KISS1R) small molecule agonists, calcium flux assay in KISS1R-HEK293 cells (AID 1920064; active = well fitted activation curve with a large enough effect in the repeat runs)
How it was run: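 Kinetic calcium assay, 1 s sampling over 3 min at Ex/Em 480/540, in HEK293 cells engineered with human KISS1R; compounds delivered in DMSO after 1 h dye loading.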

[4] = G protein-coupled receptor (GPCR) small molecule agonists, calcium flux assay: HEK293 wild type cell line counter screen (AID 1920065)
How it was run: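 Calcium-sensitive dye, loaded 1 h at 37 C into cells cultured 18 h, reports compound-evoked calcium release as fluorescence (Ex/Em 480/540), measured over 3 min. Agonist mode; 15-point titrations, triplicate.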

[5] = p53 small molecule agonists, cell-based qHTS assay with human liver microsomes (AID 1963577);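 also: p53 response element beta-lactamase reporter cells with liver microsomes plus NADPH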
How it was run: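 16 h, 37 C exposure of p53RE-bla cells to compounds with human liver microsomes and NADPH (0.5 mg/mL final each); detection via LiveBLAzer mixture, 2 h dark at room temperature.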

[6] = p53 small molecule agonists, cell-based qHTS assay with human liver microsomes: qHTS cell viability counter screen (AID 1963579); also: nearly all actives have a fitted effect of over 45% in size
How it was run: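 In this multiplexed counter screen, the reporter plates were subsequently treated with CellTiter-Glo so that cell viability, reflected by luminescence, could be recorded for p53RE-bla cells dosed 16 h with compounds under microsomal activation (HLM and NADPH).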

[7] = p53 small molecule agonists, cell-based qHTS assay with rat liver microsomes: qHTS cell viability counter screen (AID 1963580); also: nearly all actives have a fitted effect of over 45% in size; also: potency is read from the fitted curve at half-maximal effect
How it was run: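 In HCT-116 cells carrying a p53 response element-bla reporter, compounds were metabolically activated in situ by rat liver microsomes with NADPH over 16 h. Cell ATP content then served as the cytotoxicity measure.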

[8] = p53 small molecule agonists, cell-based qHTS assay: qHTS cell viability counter screen (AID 1963581); also: nearly all actives have a fitted effect of over 45% in size
How it was run: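 Following 5 h attachment, HCT-116 p53RE-bla cells took up compound for 16 h at 37 C; the reporter was read with B/G FRET substrate (2 h RT), and viability then via CellTiter-Glo ATP luminescence.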

[9] = biological target: Beta-2 adrenergic receptor (Homo sapiens) (UniProt P07550); assay: Adrenergic beta2 receptor (ADRB2) small molecule antagonists, cell-based qHTS assay (AID 1963592); also: nearly all actives have a fitted effect of over 50% in size; also: potency is read from the fitted curve at half-maximal effect
How it was run: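 Cells (CHO, stable ADRB2 overexpression) incubated 18-20hr at 37C; compounds added from DMSO; agonist mix (1nM isoproterenol, 100uM IBMX, 25uM Ro-20-1724) added; 0.5hr RT; d2-cAMP and anti-cAMP-cryptate added; 1hr RT; 665/615 nm read.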

[10] = biological target: Beta-2 adrenergic receptor (Homo sapiens) (UniProt P07550); assay: Adrenergic beta2 receptor (ADRB2) small molecule agonists, cell-based qHTS assay (AID 1963593);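 also: CHO cells stably overexpressing human ADRB2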
How it was run: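 CHO cells stably over-expressing ADRB2 were plated overnight at 37C, then dosed with compounds plus a stimulation mix containing 100uM IBMX and 25uM Ro-20-1724 for 0.5hr at room temperature. cAMP was measured by HTRF competition, 1hr.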

[11] = biological target: D(2) dopamine receptor (Homo sapiens) (UniProt P14416); assay: Dopamine D2 receptor (DRD2) small molecule agonists, cell-based qHTS assay (AID 1963594); also: nearly all actives have a fitted effect of over 35% in size
How it was run: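 HEK293 cells stably expressing DRD2 were cultured 24 h at 37 C, then given Ro20-1724 (0.1 mM final) and compounds for 10 min at room temperature. NKH477 (200nM) was then added for 30 min. cAMP was read by HTRF.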

[12] = biological target: D(2) dopamine receptor (Homo sapiens) (UniProt P14416); assay: Dopamine D2 receptor (DRD2) small molecule antagonists, cell-based qHTS assay (AID 1963595; active = well fitted inhibition curve with a large enough effect in the signal ratio in the repeat runs, with a control signal flat; the % refers to the signal ratio)
How it was run: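 Stable D2 receptor HEK293 line, 24 h after seeding. Compound preincubated 10 min, then quinpirole (12 nM) with forskolin analogue NKH477 (200 nM), 30 min, room temperature. Detection by time-resolved FRET of cAMP.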

[13] = p53 small molecule agonists, cell-based qHTS assay with rat liver microsomes (AID 1963578)
How it was run: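 With rat liver microsomes and NADPH present (0.5 mg/mL final each), p53RE-bla cells are treated with compound for 16 h at 37 C. LiveBLAzer detection mixture is then applied for 2 h at room temperature in the dark.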

[14] = p53 small molecule agonists, cell-based qHTS assay (AID 1963582; active = well fitted activation curve with a large enough effect in the signal ratio in the repeat runs, not every such curve was filed as active; the % refers to the signal ratio)
How it was run: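 In this cell-based concentration-response screen, a p53 response element drives beta-lactamase; cells received DMSO-borne compounds after 5 h culture and were incubated a further 16 h before FRET substrate development.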

[15] = biological target: 5-hydroxytryptamine receptor 2A (Homo sapiens) (UniProt P28223); assay: 5-hydroxytryptamine receptor 2A (HTR2A) small molecule antagonists, cell-based qHTS assay (AID 1963586); also: nearly all actives have a fitted effect of over 45% in size
How it was run: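 Antagonist-mode intracellular calcium assay: DOI (4 nM) added after 5 min compound pre-incubation at room temperature to dye-loaded HTR2A-CHO cells. Fluorescence followed for 3 min, sampled every second.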

[16] = biological target: 5-hydroxytryptamine receptor 2A (Homo sapiens) (UniProt P28223); assay: 5-hydroxytryptamine receptor 2A (HTR2A) small molecule agonists, cell-based qHTS assay (AID 1963587); also: nearly all actives have a fitted effect of over 30% in size
How it was run: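 HTR2A-CHO cells, plated 18 h at 37 C/5% CO2, dye-loaded 1 h at 37 C; compounds in DMSO added by pin tool (agonist mode). Intracellular calcium flux read as kinetic fluorescence on FDSS over 2 min at 1 s intervals.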

[17] = biological target: Muscarinic acetylcholine receptor M1 (Homo sapiens) (UniProt P11229); assay: Cholinergic receptor muscarinic 1 (CHRM1) small molecule antagonists, cell-based qHTS assay (AID 1963588); also: nearly all actives have a fitted effect of over 40% in size
How it was run: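 CHRM1-CHO calcium-flux assay, antagonist mode. Cells were seeded 18 h, dye-loaded 1 h at 37 C and given compound for 5 min at RT, then acetylcholine was added at 50nM. FDSS fluorescence was read 3 min; 15 concentrations, three runs.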

[18] = cAMP Responsive Elements (CRE) small molecule antagonists, cell-based qHTS assay (AID 1963591; active = well fitted inhibition curve with a large enough effect in the signal ratio in the repeat runs, not every such curve was filed as active; the % refers to the signal ratio)
How it was run: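 HEK293T cells carrying a CRE-driven beta-lactamase reporter receive compound and NKH477 (0.25 uM final) for 3 h. Fluorescence from LiveBLAzer B/G FRET substrate is read after 2 h at room temperature.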

[19] = cAMP Responsive Elements (CRE) small molecule agonists, cell-based qHTS assay (AID 1963590)
How it was run: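 A CRE-responsive beta-lactamase reporter in HEK 293T cells was used. Treatment ran 3 h at 37 C; detection used LiveBLAzer B/G FRET substrate for 2 h at room temperature.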

[20] = biological target: Muscarinic acetylcholine receptor M1 (Homo sapiens) (UniProt P11229); assay: Cholinergic receptor muscarinic 1 (CHRM1) small molecule agonists, cell-based qHTS assay (AID 1963589); also: nearly all actives have a fitted effect of over 35% in size
How it was run: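 Measures agonist-induced intracellular calcium rise. Stable human CHRM1 CHO line, 1 h dye load at 37 C, compounds from DMSO, kinetic fluorescence read.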

Chain of Muscarinic acetylcholine receptor M1 (Homo sapiens) (P11229 whole entry, looked up): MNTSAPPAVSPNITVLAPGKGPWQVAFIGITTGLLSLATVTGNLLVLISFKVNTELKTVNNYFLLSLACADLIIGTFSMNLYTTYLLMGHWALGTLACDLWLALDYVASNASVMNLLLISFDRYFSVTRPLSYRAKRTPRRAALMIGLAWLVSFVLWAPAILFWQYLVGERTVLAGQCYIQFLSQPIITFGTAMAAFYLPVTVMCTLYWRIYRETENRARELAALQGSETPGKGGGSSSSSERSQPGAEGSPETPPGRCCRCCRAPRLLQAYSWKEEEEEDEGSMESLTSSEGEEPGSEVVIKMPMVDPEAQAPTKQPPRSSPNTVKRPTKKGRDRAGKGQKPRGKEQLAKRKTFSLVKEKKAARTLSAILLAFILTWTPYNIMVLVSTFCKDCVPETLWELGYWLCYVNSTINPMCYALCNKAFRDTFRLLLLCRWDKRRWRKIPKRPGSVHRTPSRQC
Chain of Beta-2 adrenergic receptor (Homo sapiens) (P07550 whole entry, looked up): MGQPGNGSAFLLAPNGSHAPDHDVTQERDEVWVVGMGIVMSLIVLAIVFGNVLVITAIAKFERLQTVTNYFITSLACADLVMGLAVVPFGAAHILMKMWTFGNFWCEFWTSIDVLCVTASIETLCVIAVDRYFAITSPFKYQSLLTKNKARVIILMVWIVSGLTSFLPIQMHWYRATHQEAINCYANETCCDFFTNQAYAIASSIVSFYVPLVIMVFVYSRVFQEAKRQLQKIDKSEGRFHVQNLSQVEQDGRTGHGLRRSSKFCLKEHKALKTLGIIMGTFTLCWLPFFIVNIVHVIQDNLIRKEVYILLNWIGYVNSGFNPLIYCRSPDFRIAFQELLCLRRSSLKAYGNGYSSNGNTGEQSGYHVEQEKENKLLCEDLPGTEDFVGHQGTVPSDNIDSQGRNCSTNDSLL
Chain of KiSS-1 receptor (Homo sapiens) (Q969F8 whole entry, looked up): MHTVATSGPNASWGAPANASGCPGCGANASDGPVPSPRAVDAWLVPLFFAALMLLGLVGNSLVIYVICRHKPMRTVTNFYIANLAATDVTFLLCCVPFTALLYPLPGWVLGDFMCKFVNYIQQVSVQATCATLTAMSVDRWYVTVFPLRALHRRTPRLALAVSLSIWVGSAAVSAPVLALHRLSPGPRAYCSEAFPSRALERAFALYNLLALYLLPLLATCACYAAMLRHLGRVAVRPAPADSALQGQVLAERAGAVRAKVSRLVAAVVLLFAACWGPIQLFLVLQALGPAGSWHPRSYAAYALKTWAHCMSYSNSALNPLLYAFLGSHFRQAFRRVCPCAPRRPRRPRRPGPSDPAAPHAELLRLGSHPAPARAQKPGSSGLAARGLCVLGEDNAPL
Chain of D(2) dopamine receptor (Homo sapiens) (P14416 whole entry, looked up): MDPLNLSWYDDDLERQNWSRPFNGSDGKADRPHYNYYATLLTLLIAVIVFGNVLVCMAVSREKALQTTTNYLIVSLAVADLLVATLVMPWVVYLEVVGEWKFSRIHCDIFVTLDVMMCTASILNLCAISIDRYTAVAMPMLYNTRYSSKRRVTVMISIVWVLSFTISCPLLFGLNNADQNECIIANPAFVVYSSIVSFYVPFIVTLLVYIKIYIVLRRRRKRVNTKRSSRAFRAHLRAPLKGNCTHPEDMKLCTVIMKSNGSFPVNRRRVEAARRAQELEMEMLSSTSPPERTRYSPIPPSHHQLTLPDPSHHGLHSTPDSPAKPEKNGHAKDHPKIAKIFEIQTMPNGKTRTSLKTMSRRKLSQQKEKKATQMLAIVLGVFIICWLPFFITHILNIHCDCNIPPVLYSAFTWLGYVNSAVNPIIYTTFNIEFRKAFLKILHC
Chain of 5-hydroxytryptamine receptor 2A (Homo sapiens) (P28223 whole entry, looked up): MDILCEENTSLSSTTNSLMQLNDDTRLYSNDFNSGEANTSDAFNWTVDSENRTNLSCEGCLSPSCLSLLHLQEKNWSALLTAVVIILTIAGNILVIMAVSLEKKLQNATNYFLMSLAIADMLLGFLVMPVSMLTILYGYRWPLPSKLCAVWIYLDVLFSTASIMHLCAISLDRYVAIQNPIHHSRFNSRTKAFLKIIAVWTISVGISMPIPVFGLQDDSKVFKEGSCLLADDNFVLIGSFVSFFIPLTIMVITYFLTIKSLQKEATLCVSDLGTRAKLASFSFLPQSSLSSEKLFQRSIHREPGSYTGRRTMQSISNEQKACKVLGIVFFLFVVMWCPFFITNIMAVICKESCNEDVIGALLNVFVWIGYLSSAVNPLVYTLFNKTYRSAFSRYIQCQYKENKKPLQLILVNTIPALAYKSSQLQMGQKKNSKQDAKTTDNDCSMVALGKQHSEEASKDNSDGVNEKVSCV
Chain of Gonadotropin-releasing hormone receptor (Homo sapiens) (P30968 whole entry, looked up): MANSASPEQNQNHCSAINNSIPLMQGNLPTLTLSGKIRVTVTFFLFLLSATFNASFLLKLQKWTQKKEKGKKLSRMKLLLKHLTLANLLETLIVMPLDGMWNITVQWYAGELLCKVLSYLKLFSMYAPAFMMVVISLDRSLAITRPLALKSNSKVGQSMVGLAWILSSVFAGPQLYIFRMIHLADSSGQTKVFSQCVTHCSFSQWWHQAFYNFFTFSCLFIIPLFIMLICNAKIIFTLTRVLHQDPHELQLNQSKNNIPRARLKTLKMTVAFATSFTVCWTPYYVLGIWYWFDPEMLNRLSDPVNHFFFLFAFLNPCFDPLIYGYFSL

Compound	Potency [1]	Potency [2]	Potency [3]	Potency [4]	Potency [5]	Potency [6]	Potency [7]	Potency [8]	Potency [9]	Potency [10]	Potency [11]	Potency [12]	Potency [13]	Potency [14]	Potency [15]	Potency [16]	Potency [17]	Potency [18]	Potency [19]	Potency [20]
CCc1ccc(CCOc2ccc(CC3SC(=O)NC3=O)cc2)nc1 (stereo unspecified)	27.3 µM (active) and inactive	inactive	inactive	inactive	inactive	inactive	inactive	inactive	inactive	inactive	inactive	inactive								
CC1(C)S[C@@H]2[C@H](NC(=O)COc3ccccc3)C(=O)N2[C@H]1C(=O)O	inactive	inactive	inactive	inactive		inactive	inactive	inactive	inactive	inactive	inactive	inactive	inactive	inactive	inactive	inactive	inactive	inactive		
Cc1cn([C@H]2C[C@H](N=[N+]=[N-])[C@@H](CO)O2)c(=O)[nH]c1=O	inactive	inactive	inactive	inactive	inactive	inactive	inactive	inactive	inactive	inactive	inactive	inactive	inactive	inactive				inactive	inactive	
Cc1ccccc1C=O	inactive	inactive	inactive	inactive	inactive	inactive	inactive	inactive		inactive	inactive	inactive	inactive		inactive	inactive	inactive	inactive	inactive	inactive
CN(N=O)C(=O)N[C@@H]1[C@@H](O)[C@H](O)[C@@H](CO)O[C@@H]1O	inactive	inactive	inactive	inactive	inactive	inactive	inactive	inactive	inactive	inactive	inactive	inactive	inactive	inactive				inactive	inactive	
CCC(O)OCCCOC (stereo unspecified)	inactive	inactive	inactive	inactive	inactive	inactive	inactive		inactive		inactive	inactive	inactive		inactive	inactive	inactive		inactive	inactive
Cc1cc(Cc2cc(C)cc(C(C)(C)C)c2O)c(O)c(C(C)(C)C)c1	inactive	inactive	inactive	inactive	inactive		inactive and 36.3 µM (active)	inactive	34.6 µM (active) and inactive		inactive		inactive		inactive	inactive	inactive			inactive
C[C@]12CC[C@@H]3c4ccc(O)cc4CC[C@H]3[C@@H]1C[C@@H](O)[C@@H]2O	inactive	inactive	inactive	inactive	inactive	inactive	inactive	inactive	inactive	inactive	inactive	inactive	inactive	inactive					inactive	
C=CCNC(N)=S	inactive	inactive	inactive	inactive	inactive	inactive	inactive	inactive	inactive		inactive	inactive	inactive	inactive	inactive	inactive	inactive	inactive	inactive	inactive
COCC(C)O (stereo unspecified)	inactive	inactive	inactive	inactive	inactive	inactive	inactive	inactive	inactive	inactive	inactive	inactive	inactive		inactive	inactive	inactive	inactive	inactive	inactive
CCCCOC(=O)COc1ccc(Cl)cc1Cl	69.4 µM (active) and inactive	inactive	inactive	inactive	inactive	inactive	inactive	inactive	inactive	inactive	inactive	inactive		inactive	inactive	inactive	inactive		inactive	
CC(C)Cc1ccc(C(C)C(=O)O)cc1 (stereo unspecified)	inactive	inactive	inactive	inactive	inactive	inactive	inactive	inactive	inactive	inactive	inactive	inactive	inactive	inactive				inactive		
Nc1ccc(S(=O)(=O)Nc2nccs2)cc1	inactive	inactive	inactive	inactive	inactive		inactive	inactive	inactive	inactive	inactive	inactive	inactive	inactive				inactive	inactive	
Cc1c(N(C)CS(=O)(=O)O)c(=O)n(-c2ccccc2)n1C	inactive	inactive	inactive	inactive	inactive	inactive	inactive		inactive		inactive	inactive						inactive	inactive	
